# COUP-TFII inh: blocks human COUP-TFII nuclear receptor | P24468 | HEK293T NGFI-A luciferase reporter, luminescence | 0.7% of 370,000 active | inhibition, % at 8.6 µM;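 active = inhibition above a per-plate cutoff, mean inhibition of test wells between control levels plus 3 SD, cut at about 38% in these data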;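 also: cells cotransfected with COUP-TFII expression vector driving the NGFI-A reporter; 0% = median of COUP-TF2 test wells and 100% = reporter-only cells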
# Gli-Sufu block: blocks Gli-Sufu signaling in a luciferase reporter; inhibition, % at 5 µM; Sufu-KO-LIGHT fibroblasts, Gli luciferase reporter luminescence; 0.74% of 340,000 active;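 active = inhibition above about 55%, limit read from the data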;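 also: 0% = DMSO-treated cells and 100% = wells with medium but no cells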
# NCOA3 inh: inhibitors of human steroid receptor coactivator 3 (SRC3) | Q9Y6Q9 | HEK293 GAL4-SRC3 luciferase reporter, luminescence | inhibition, % at 3.6 µM | 0.17% of 360,000 active | AID 588352;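 active = inhibition above a per-campaign cutoff, the mean of all compounds plus 3 SD, cut at about 60% in these data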;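 also: 0% = DMSO-treated cells and 100% = gossypol-treated cells at 36 µM; higher means less SRC3-driven luciferase light from the GAL4 reporter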
# NR5A2 inv ag: suppresses constitutive activity of human LRH-1; HEK293T StAR-luciferase reporter, LRH-1 transfected, 24 h; AID 602396; O00482; inhibition, % at 3.6 µM; 0.13% of 360,000 active;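 active = inhibition above the mean inhibition of all tested compounds plus 3 SD, cut at about 73% in these data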;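 also: 0% = DMSO wells and 100% = reporter-only cells lacking LRH-1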
# NCOA2 inhibitor: human SRC2 (NCOA2) inhibition; 0.17% of 370,000 active; Q15596; inhibition, % at 9 µM; HEK293 GAL4-SRC2 luciferase reporter, luminescence; AID 651957;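 active = inhibition above the mean inhibition of all tested compounds plus 3 SD, set per campaign, cut at about 52% in these data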;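 also: 0% = DMSO treated cells and 100% = cells given Gossypol at 36 µM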
# NCOA1 inh: inhibitors of human steroid receptor coactivator 1 (SRC1); Q15788; HEK293 GAL4-SRC1 luciferase reporter, luminescence; inhibition, % at 3.6 µM; 0.12% of 360,000 active; AID 588354;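 active = inhibition above the campaign mean plus 3 SD, with each screening campaign given its own cutoff, cut at about 60% in these data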;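 also: 0% = DMSO treated cells and 100% = gossypol at 36 µM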
# Target sequence (Q15788 whole entry, looked up, the tested form may be a part): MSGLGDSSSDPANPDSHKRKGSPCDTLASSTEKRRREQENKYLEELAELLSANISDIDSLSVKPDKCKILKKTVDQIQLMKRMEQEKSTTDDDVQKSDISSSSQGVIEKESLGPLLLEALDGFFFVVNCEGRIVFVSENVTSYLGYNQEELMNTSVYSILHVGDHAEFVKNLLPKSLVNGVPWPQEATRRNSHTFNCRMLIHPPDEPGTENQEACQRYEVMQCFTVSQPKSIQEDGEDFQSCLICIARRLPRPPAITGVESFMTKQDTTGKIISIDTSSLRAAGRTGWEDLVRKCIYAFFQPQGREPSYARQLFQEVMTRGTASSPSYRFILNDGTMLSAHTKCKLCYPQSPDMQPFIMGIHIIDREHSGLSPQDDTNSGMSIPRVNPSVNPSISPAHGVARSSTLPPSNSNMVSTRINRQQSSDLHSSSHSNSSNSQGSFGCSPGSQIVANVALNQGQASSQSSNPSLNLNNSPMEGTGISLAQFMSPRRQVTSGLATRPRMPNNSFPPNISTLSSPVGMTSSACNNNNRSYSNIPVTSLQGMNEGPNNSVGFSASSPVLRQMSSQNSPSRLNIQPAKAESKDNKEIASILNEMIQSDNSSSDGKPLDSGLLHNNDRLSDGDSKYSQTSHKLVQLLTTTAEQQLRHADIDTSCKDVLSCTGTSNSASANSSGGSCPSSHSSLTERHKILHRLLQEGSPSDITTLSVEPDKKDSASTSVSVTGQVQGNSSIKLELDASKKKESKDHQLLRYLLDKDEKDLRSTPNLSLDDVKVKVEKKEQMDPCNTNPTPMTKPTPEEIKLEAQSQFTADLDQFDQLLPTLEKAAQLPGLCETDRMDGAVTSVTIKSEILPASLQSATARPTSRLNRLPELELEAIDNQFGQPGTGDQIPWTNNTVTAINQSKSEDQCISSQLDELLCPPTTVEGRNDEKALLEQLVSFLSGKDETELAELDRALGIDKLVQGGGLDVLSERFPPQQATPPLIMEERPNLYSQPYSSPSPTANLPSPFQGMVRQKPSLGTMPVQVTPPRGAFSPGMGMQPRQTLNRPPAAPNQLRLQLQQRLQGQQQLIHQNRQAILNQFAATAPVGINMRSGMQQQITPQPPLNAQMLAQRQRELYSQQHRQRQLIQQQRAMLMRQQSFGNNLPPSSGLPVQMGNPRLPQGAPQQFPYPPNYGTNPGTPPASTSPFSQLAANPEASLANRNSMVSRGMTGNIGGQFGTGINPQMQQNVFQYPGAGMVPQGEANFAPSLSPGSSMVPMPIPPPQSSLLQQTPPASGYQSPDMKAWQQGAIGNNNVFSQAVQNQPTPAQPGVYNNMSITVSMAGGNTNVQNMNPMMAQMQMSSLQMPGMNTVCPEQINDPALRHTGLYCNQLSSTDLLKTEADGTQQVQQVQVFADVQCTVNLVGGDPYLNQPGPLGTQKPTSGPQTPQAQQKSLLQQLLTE
# VP16 Luc counter: inhibits VP16 reporter, flagging COUP-TFII antagonist hits; 25% of 2,500 active; shares compounds with COUP-TFII inh; HEK293 Gal4-VP16 luciferase reporter, luminescence; inhibition, % at 8.5 µM; in the data active = inhibition above about 13%
# NR2F2 inh conf: confirmation of human COUP-TFII (NR2F2) inhibitors. shares compounds with COUP-TFII inh. HEK293 NGFI-A luciferase reporter, luminescence. inhibition, % at 8.5 µM. 45% of 2,500 active;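 active = mean inhibition over three repeats above a set limit taken from the earlier primary screen, cut at about 38% in these data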;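 also: 100% = cells given the luciferase reporter alone without the COUP-TF2 vector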
# Starred values were filed as active, the others as inactive; nt = not tested or not shown. Compounds with a hit are over-represented: about 1.3% of the library has one in this group of screens.
SMILES,COUP-TFII inh,Gli-Sufu block,NCOA3 inh,NR5A2 inv ag,NCOA2 inhibitor,NCOA1 inh,VP16 Luc counter,NR2F2 inh conf
N#C/C(=C(/O)c1ccc(Br)s1)c1nc2ccccc2[nH]1,-8,23,-31,-6,-7,-15,nt,nt
COC(=O)C(C(=O)OC)c1ncccc1NS(=O)(=O)c1ccc(C)cc1,9,nt,nt,20,1,nt,nt,nt
COc1ccc(CNn2c(-c3cccs3)nc3ccccc3c2=O)cc1OC,38*,11,-8,6,35,4,-9,6
Cc1cccc(C)c1-n1nnnc1C(c1ccnc2ccccc12)N1CCN(C/C=C/c2ccccc2)CC1 (stereo not drawn),3,nt,5,5,-10,15,nt,nt
CCc1ccccc1NC(=O)Cn1cccc1C1=NC(c2ccccc2)CO1 (stereo not drawn),20,0,-3,3,0,-28,nt,nt
O=C(Nc1ccc(C(=O)OC2CCCCC2)cc1)c1ccncc1,53*,3,12,18,10,-9,-8,13
CC1(C)C[C@H](O)[C@]2(CO)[C@H](O)C[C@]3(C)C(=CCC4[C@@]5(C)CC[C@H](O)C(C)(C)C5CC[C@]43C)[C@@H]2C1 (stereo partly drawn),-13,5,-19,1,-22,3,nt,nt
C/C(=C\c1ccc(N)cc1)c1nc2ccccc2[nH]1,-22,-71,-93,-64,-38,-74,nt,nt
CCOC(=O)[C@]12CCC=C1N(Cc1ccc(Cl)cc1Cl)C(=O)[C@H](CC(=O)NCC13CC4CC(CC(C4)C1)C3)C2,9,nt,nt,22,-1,nt,nt,nt
CC(=O)N1c2ccc(S(=O)(=O)N3CCC(C(=O)N4CCN(c5cc(Cl)ccc5C)CC4)CC3)cc2CC1C (stereo not drawn),43*,43,15,2,17,-31,5,19
Cc1cc(C(=O)COc2cccnc2[N+](=O)[O-])c(C)n1-c1ccccc1F,48*,29,23,4,51,22,-100,-42
NC(Cc1ccc(O)cc1)C(=O)NN=Cc1ccccc1O (stereo not drawn),2,nt,nt,nt,-44,nt,nt,nt
Cc1ccc(NC(=O)c2cc3ccccc3o2)cc1S(=O)(=O)N(C)C,-52,-121,-78,-143,-87,-105,nt,nt
COC(=O)C1(F)C(=O)NC(=O)NC1OC (stereo not drawn),-3,nt,nt,nt,-17,nt,nt,nt
NC(=O)c1cccc(-c2noc(-c3ccccc3F)n2)c1,58*,-238,15,12,13,-4,22*,34
S=C1NC2=C(CCCC2=C2SCCS2)C(c2ccccc2)N1 (stereo not drawn),37*,-8,12,11,9,-8,-8,-5
C=C(C(=O)c1ccccc1)C(NC(C)(C)C)c1ccccc1 (stereo not drawn),80*,35,57,73*,60*,56,67*,92*
Cc1cc(/C=C2/C(=O)NN(c3ccccc3)C2=O)c(C)n1-c1ccc(O)cc1,57*,-3,37,37,23,39,-42,31
NC(=O)c1ccc(NC(=O)c2ccc(CN3CCOCC3)cc2)cc1,-3,-5,-20,-18,-10,-11,nt,nt
COC(=O)C1=C(C)N(C)C(=NCc2ccccc2C(F)(F)F)NC1c1cccc(F)c1 (stereo not drawn),4,nt,nt,nt,11,nt,nt,nt
COC(=O)c1cc(C(=O)c2ccccc2)n2c(=O)/c(=C\N(C)C)sc12,9,-2,nt,nt,-11,nt,nt,nt
CCn1c(COc2c(C)cccc2C)nnc1SCC(=O)N1CCN(c2ccccc2)CC1,33,-19,5,19,24,24,nt,nt
CCc1nc2c(OCC3COc4ccccc4O3)cccn2c1N(C)C(=O)c1cccc(OC)c1 (stereo not drawn),3,nt,8,12,23,-10,nt,nt
O=[N+]([O-])c1ccc(Cl)cc1C=NNc1ccccn1,1,28,3,-4,-4,-20,nt,nt
CC(C)(C)CN1CCN(Cc2nc(-c3ccc(F)cc3)cs2)CC1CCO (stereo not drawn),48*,9,8,21,6,7,6,28
Nc1nc2c(-c3ccc([N+](=O)[O-])cc3)nnn2c2ccccc12,-13,nt,nt,nt,-102,nt,nt,nt
CN1C(=O)c2cc(NC(=O)Nc3ccccc3)ccc2OC[C@H]2O[C@@H](CC(=O)Nc3cc(F)ccc3F)CC[C@@H]21,-11,nt,nt,nt,9,nt,nt,nt

# Bioassay records (PubChem BioAssay)
